From publication PMC5540273 (PLoS ONE, 2017)

Tested on: EPHB1
Details: concentration: 1 μM, replicates: in singlicate; n = 1
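Also: KINOMEscan kinase panel screen.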

Q: `O=C(Nc1ccc2c(c1)OCO2)NC1CCN(c2ccnc(NCc3ccc(F)cc3)n2)CC1` [GSK1379859] was tested. Which “%Inh” value did it give?
A: 0%

Q: Which “%Inh” value does the source give for `Nc1ncnc2c1ncn2-c1cccc(F)c1` [SKF-97560] here?
A: 17%

Q: `COc1ccc(-c2cc3c(C)nc(N)nc3n([C@H]3CC[C@H](O)CC3)c2=O)cn1` was tested. Which “%Inh” value did it give?
A: 0%

Q: Which “%Inh” value does the source give for `COc1ccc(CNC(=O)NC2CCN(c3ccnc(Nc4ccc(F)cc4)n3)C2)cc1` (stereo not shown) [GSK1379706] here?
A: 16%

Q: For `Nc1ncnc2c1ncn2-c1cccc2ccccc12` [SKF-97184], which “%Inh” value is on record?
A: 0%

Q: For `COc1cccc(C2=C(N(C)c3ccccc3)C(=O)NC2=O)c1` [SB-334865], which “%Inh” value is on record?
A: 18%

Q: Which “%Inh” value does the source give for `Nc1nc(N)c2nc(-c3ccccc3)[nH]c2n1` [SKF-12778] here?
A: 18%

Q: How did the “%Inh” value turn out when `COc1cc2ncn(-c3cc(OCc4ccncc4Br)c(C(N)=O)s3)c2cc1OC` [GW854278] was run?
A: 0%

Q: For `Nc1n[nH]c2nnc(-c3ccccc3)c(-c3ccccc3)c12` [GW554060], which “%Inh” value is on record?
A: 9%

Q: For `Nc1nc(-c2ccccc2F)c(-c2ccnc3ccccc23)s1` [GW560459], which “%Inh” value is on record?
A: 34%

Q: How did the “%Inh” value turn out when `Nc1nccc2scc(-c3ccc4c(c3)CCN4C(=O)Cc3ccccc3)c12` [GSK2576924] was run?
A: 0%

Q: For `Cc1cccc(-c2cc(-c3c[nH]nc3-c3ccccn3)ccn2)c1` [GW679395], which “%Inh” value is on record?
A: 33%

Q: How did the “%Inh” value turn out when `Cc1ccc(-c2ccc3c(ccc4sc5c(c43)NC[C@@H](C)N=C5N(C)C)n2)cn1` was run?
A: 0%

Q: How did the “%Inh” value turn out when `CCCNC(=O)Nc1ccc(Oc2ncnc3ccn(C)c23)cc1` was run?
A: 1%

Q: For `CCCC(=O)Nc1n[nH]c2ncc(-c3cccc4ccccc34)cc12` [SB-642057], which “%Inh” value is on record?
A: 15%

Q: How did the “%Inh” value turn out when `CCC(=O)c1c(-c2ccccc2)c2cc(Cl)ccc2c(=O)n1Cc1ccc(C(=O)O)cc1` was run?
A: 9%

Q: With `COc1cc2ncn(-c3cc(OCCCc4ccccc4)c(C(N)=O)s3)c2cc1OC` [GSK205189] as the molecule, how does the “%Inh” value read?
A: 4%

Q: Which “%Inh” value does the source give for `Cc1cc(Nc2nc(-c3cccc(C)n3)nc3ccccc23)ccn1` [GW872411] here?
A: 0%

Q: With `COc1ccc(-c2cc3c(C)nc(N)nc3n([C@H]3CC[C@H](OCCO)CC3)c2=O)cn1` as the molecule, how does the “%Inh” value read?
A: 0%

Q: `O=C(Nc1n[nH]c2nc(-c3ccccc3)c(Cl)cc12)C1CC1` [SB-734909] was tested. Which “%Inh” value did it give?
A: 0%

Q: How did the “%Inh” value turn out when `COc1cc2ncn(-c3cc(OCc4ccc(S(C)(=O)=O)cc4)c(C(N)=O)s3)c2cc1OC` [GW869979] was run?
A: 9%

Q: `CN1C(=O)C(Nc2ccccc2)=C(c2ccccc2)C1=O` [SB-300079] was tested. Which “%Inh” value did it give?
A: 17%
